LMP1 NFkB inh = EBV LMP1-driven NF-kappaB luciferase reporter inhibitors, primary screen, cell-based, luminescence, single point; inhibition, % at 12.5 µM; LMP1-induced NF-kappaB luciferase reporter cells; actives 0.69% (n = 350,000); in the data active = inhibition above about 41%;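 also: 0% = neutral control wells and 100% = reference inhibitor control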
aDG glyco up = activators of alpha-DG glycosylation, primary screen, uHTS, Pro5-aDG cells, AlphaScreen; actives 0.22% (n = 360,000); activation, % at 10 µM; alpha-DG glycosylation AlphaScreen (IIH6); 0% Pro5, 100% B10-LARGE cell signal;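 active = activation of at least 8% versus controls, or a plate z-score of at least 8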;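 also: Pro5 are CHO cells carrying HIG-tagged alpha-DG that lacks glycosylation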
TROY NFkB inh = inhibitors of TROY-driven NF-kB signaling, primary screen, Q293 LMP1-TROYcd cells, NF-kB luciferase, uHTS | Q293 LMP1-TROYcd NF-kB luciferase reporter, 4 h | inhibition, % at 10 µM | actives 0.98% (n = 360,000) | AID 1347056, 2019;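 active = compounds whose plate-normalised and pattern-corrected inhibition of the luciferase reporter signal at the single screening dose is 50% or more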
TWEAK Fn14 block = inhibitors of TWEAK-Fn14 signaling, primary screen, luciferase reporter cells, uHTS | TWEAK-stimulated Fn14 reporter cells, luciferase luminescence, 8 h | inhibition, % at 10 µM | actives 2% (n = 360,000); in the data active = inhibition above about 50%
LGR2 antag = inhibitors of bursicon-induced LGR2 CRE-luciferase signal, primary screen, cell-based, HEK293, CRE-luciferase reporter, bursicon stimulation | Drosophila bursicon receptor LGR2 (rickets) | bursicon-stimulated, 4 h | inhibition, % at 9.99 µM | actives 0.35% (n = 380,000) | AID 720647, 2013;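 active = drop in luminescence signal, shown as inhibition above about 50% in the replicate tests, limit read from the data, passing the limit was not always enough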;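 also: agonist challenge used bursicon conditioned medium at about half maximal strength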
HSP90 inh = HSP90 inhibitors, primary screen, cell lysate, luminescence; inhibition, % at 5.6 µM; actives 0.91% (n = 290,000); Rabbit reticulocyte lysate, luciferase refolding luminescence, 3 h; Heat shock protein HSP 90 (rabbit reticulocyte lysate; luciferase refolding);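 active = inhibition above the screen-wide mean plus 3 SD, computed separately per campaign, cut at about 16% in these data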;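 also: 0% = DMSO wells and 100% = 60 µM geldanamycin wells; inhibitors lower the luminescence because luciferase stays unfolded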
HSP90 confirm = HSP90 inhibitors, confirmation, cell lysate, luminescence; shares compounds with HSP90 inh; actives 64% (n = 2,300); inhibition, % at 5.9 µM; rabbit reticulocyte lysate, luciferase refolding luminescence, 3 h; in the data active = inhibition above about 18%;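 also: 0% = vehicle wells and 100% = reference inhibitor wells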
FLuc counter = firefly luciferase inhibitors, HSP90 counter-screen, confirmation, artefact control for HSP90 inhibitor project, biochemical, luminescence, triplicate. actives 48% (n = 2,300). purified native firefly luciferase. AID 1847, 2009. inhibition, % at 5.9 µM. shares compounds with HSP90 inh;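 active = inhibition above the mean inhibition of all tested sample wells plus 3 SD, cut at about 10% in these data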;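 also: 0% = DMSO with luciferase and 100% = wells lacking luciferase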
Target sequence (P08659 whole entry, looked up): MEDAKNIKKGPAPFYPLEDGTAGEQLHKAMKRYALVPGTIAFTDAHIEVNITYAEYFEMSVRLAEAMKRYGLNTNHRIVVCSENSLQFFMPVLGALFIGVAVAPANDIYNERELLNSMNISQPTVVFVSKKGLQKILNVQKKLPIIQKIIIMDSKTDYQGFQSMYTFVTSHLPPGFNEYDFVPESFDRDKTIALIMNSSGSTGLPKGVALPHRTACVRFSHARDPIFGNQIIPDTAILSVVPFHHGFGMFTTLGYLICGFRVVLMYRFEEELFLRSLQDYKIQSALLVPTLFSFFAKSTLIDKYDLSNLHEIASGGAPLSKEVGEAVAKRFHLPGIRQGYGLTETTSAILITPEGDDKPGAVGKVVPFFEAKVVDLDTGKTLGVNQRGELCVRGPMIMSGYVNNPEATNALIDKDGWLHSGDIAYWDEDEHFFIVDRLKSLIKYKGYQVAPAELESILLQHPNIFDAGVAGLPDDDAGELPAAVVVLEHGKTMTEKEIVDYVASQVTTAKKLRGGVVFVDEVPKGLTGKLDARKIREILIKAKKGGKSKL
aDG conf = alpha-DG glycosylation enhancers, retest, confirmation, single concentration, Pro5-aDG cells; activation, % at 10 µM (by protocol); actives 17% (n = 600); IIH6 AlphaLISA; scaled to LARGE-overexpressing B10 cells as 100%; shares compounds with aDG glyco up;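 active = activation of at least 7% in one or more replicates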;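 also: cells exposed to compound for two days before detection; 0% = DMSO-treated Pro5 cells and 100% = DMSO-treated B10-LARGE cells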
* = called active by the depositor; / = no result given. Only some compounds are listed: those with a hit (about 2.6% of all), similar ones and a draw of the others.

SMILES	LMP1 NFkB inh	aDG glyco up	TROY NFkB inh	TWEAK Fn14 block	LGR2 antag	HSP90 inh	aDG conf	others
CN1[C@@H]2Cn3c(cccc3=O)[C@H]1[C@@H](C(=O)NCC1CC1)[C@@H]2CO	/	/	/	/	-12.0	/	/
COC(=O)[C@@H]1[C@@H](CO)[C@@H]2Cn3c(ccc(-c4cccc(F)c4)c3=O)[C@H]1N2C(=O)CC1CC1	/	/	/	/	7.5	/	/
O=C1C2CCCN2C(c2ccc(Cl)c(Cl)c2)N1c1ccccn1 (configuration not stated)	1.5	7.0*	-12.7	0.1	/	0.4	-0.1
CCOc1cccc(N2C(=O)/C(=C/c3ccco3)C(=O)NC2=S)c1	2.5	0.1	16.6	9.8	4.1	32.2*	/	HSP90 confirm=6.6;FLuc counter=18.7*
COC(=O)[C@@H]1[C@@H](CO)[C@@H]2Cn3c(ccc(-c4ccccc4)c3=O)[C@H]1N2S(=O)(=O)c1ccccc1C	/	/	/	/	13.6	/	/
O=C(CCS(=O)(=O)c1ccc(Br)cc1)N1CCC2(CC1)OCCO2	-12.6	0.0	-8.8	1.1	/	77.7*	/	HSP90 confirm=-4.6;FLuc counter=-11.3
O=C(O)[C@@H]1[C@@H](CO)[C@@H]2Cn3c(ccc(-c4ccccc4)c3=O)[C@H]1N2CC1CCCCC1	/	/	/	/	0.9	/	/
O=C1NC(=S)N(c2ccccc2)C(=O)/C1=C/c1ccco1	30.4	0.1	14.3	-18.2	-3.8	6.6	/
COc1ccc(C#Cc2ccc([C@H]3[C@H]4CN(C(=O)Cc5cccnc5)CCCCN4[C@H]3CO)cc2)cc1	/	/	/	/	-36.6	/	/
CCN1CCN(c2nc([N+](=O)[O-])nn2C)CC1	1.4	0.1	-3.8	-2.7	11.1	3.1	/
O=C(c1ccc(CS(=O)(=O)c2ccc(Br)cc2)o1)N1CCC2(CC1)OCCO2	3.4	-0.6	-16.1	8.9	/	0.8	/
O=C1NCN(c2ccccc2)C12CCN(C(c1cc3ccccc3o1)c1nnnn1C1CCCCC1)CC2 (configuration not stated)	/	8.4*	13.5	35.0	-0.2	/	-0.3
Cc1ccc(CN2CCCN(Cc3ccc(C)cc3)S2(=O)=O)cc1	-5.2	0.2	-0.2	6.5	-6.1	18.0*	/	HSP90 confirm=7.3;FLuc counter=-1.4
CC(C)(C)n1nnnc1C(c1cc2ccccc2o1)N1CCC2(CC1)C(=O)NCN2c1ccccc1 (configuration not stated)	/	0.1	19.8	27.1	28.6	/	/
CCC(=NCCc1c[nH]c2ccccc12)c1c(O)n(C)c(=O)n(C)c1=O	3.0	5.0*	31.4	39.5	32.1	1.4	0.3
CN1CCN(c2nc([N+](=O)[O-])nn2C)CC1	0.6	24.7*	3.6	17.1	9.8	-0.5	1.8

Screening data (PubChem)
